Measured values published in PubChem BioAssay (NCI).
“And” between values parts separate entries of the source, which are not always exact repeats. Identical values can stand only once. This is part of a sample that, as a whole, favours compounds with a hit. Of some 83,000 tested, about 20% had one in any assay.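 Activity criterion: percent growth below 10, measured after cells in 96-well plates were exposed to a single compound concentration for 48 hours.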 The source made the active and inactive calls.

What was measured:
Test in all cases: NCI-60 one-dose screen, 48 h (100 = growth as untreated, 0 = no growth, -100 = all killed)
[1] = tested on: DU-145 prostate
[2] = tested on: K-562 leukemia
[3] = tested on: MALME-3M melanoma
[4] = tested on: MDA-MB-231 breast
[5] = tested on: RXF 393 renal
[6] = tested on: SF-268 CNS
[7] = tested on: SF-295 CNS
[8] = tested on: SF-539 CNS
[9] = tested on: UACC-257 melanoma
[10] = tested on: M14 melanoma
[11] = tested on: HCT-15 colon
[12] = tested on: HT29 colon
[13] = tested on: SNB-75 CNS
[14] = tested on: SNB-19 CNS; conditions: 10 µM unless noted
[15] = tested on: U251 CNS; conditions: 10 µM unless noted
[16] = tested on: PC-3 prostate
[17] = tested on: SK-MEL-5 melanoma
[18] = tested on: UACC-62 melanoma
[19] = tested on: LOX IMVI melanoma
[20] = tested on: SK-MEL-28 melanoma

Measured: growth

CN1CCN(C2CCN(C(=O)Nc3cc(Oc4ccc(NC(=O)C5(C(=O)Nc6ccc(F)cc6)CC5)c(F)c4)ccn3)CC2)CC1
-77.3% (active) and 57% (inactive): [10]; 10 µM unless noted
-22.5% (active) and 90.8% (inactive): [6]; 10 µM unless noted
-60.3% (active) and 46.5% (inactive): [12]; 10 µM unless noted
8.48% (active) and 69.1% (inactive): [1]; 10 µM unless noted
-86.6% (active) and 60.2% (inactive): [3]; 10 µM unless noted
-86.3% (active) and 98.1% (inactive): [15]
-96.4% (active) and 58.7% (inactive): [8]; 10 µM unless noted
-91.6% (active) and 94.3% (inactive): [20]; 10 µM unless noted
-87.8% (active) and 50.8% (inactive): [7]; 10 µM unless noted
3.95% (active) and 115% (inactive): [14]
-91.7% (active) and 86.4% (inactive): [5]; 10 µM unless noted
-77.5% (active) and 77.2% (inactive): [13]; 10 µM unless noted
0.176% (active) and 37.1% (inactive): [2]; 10 µM unless noted
-98% (active) and 80.1% (inactive): [17]; 10 µM unless noted
-88.3% (active) and 93.1% (inactive): [19]; 10 µM unless noted
-91.6% (active) and 95.8% (inactive): [9]; 10 µM unless noted
-78% (active) and 70.7% (inactive): [18]; 10 µM unless noted
-14.8% (active) and 93.5% (inactive): [11]; 10 µM unless noted
-12.3% (active) and 86.1% (inactive): [16]; 10 µM unless noted
-65.7% (active) and 68.3% (inactive): [4]; 10 µM unless noted

CCc1ccccc1-n1c(N)c(C#N)c(-c2ccc(OC)c(OC)c2)c(C#N)c1=O
active: [3]; 100 µM -31.2% | [5]; 100 µM -21.6% | [6]; 100 µM 0.0621% | [8]; 100 µM -54.9% | [13]; 100 µM -43%
inactive: [1]; 10 µM 115% | [1]; 100 µM 37.6% | [2]; 10 µM 111% | [2]; 100 µM 124% | [3]; 10 µM 103% | [4]; 10 µM 105% | [4]; 100 µM 23.3% | [5]; 10 µM 111% | [6]; 10 µM 102% | [7]; 10 µM 101% | [7]; 100 µM 19.7% | [8]; 10 µM 118% | [9]; 10 µM 128% | [9]; 100 µM 96.8% | [10]; 10 µM 112% | [10]; 100 µM 37.1% | [11]; 10 µM 101% | [11]; 100 µM 81.2% | [12]; 10 µM 110% | [12]; 100 µM 102% | [13]; 10 µM 98% | [16]; 10 µM 110% | [16]; 100 µM 14.2% | [17]; 10 µM 113% | [17]; 100 µM 67.1% | [18]; 10 µM 105% | [18]; 100 µM 35% | [19]; 10 µM 104% | [19]; 100 µM 57.8% | [20]; 10 µM 124% | [20]; 100 µM 54%

CCCCOc1cc(C(=O)NCCN(CC)CC)c2ccccc2n1
inactive: [1]; 10 µM unless noted 109% and 106% | [2]; 10 µM unless noted 92.4% and 104% | [3]; 10 µM unless noted 93% and 106% | [4]; 10 µM unless noted 86.5% and 96.9% | [5]; 10 µM unless noted 80.7% and 94% | [6]; 10 µM unless noted 103% and 101% | [7]; 10 µM unless noted 92.5% and 97.5% | [8]; 10 µM unless noted 95.2% and 106% | [9]; 10 µM unless noted 62.2% | [10]; 10 µM unless noted 93.8% and 105% | [11]; 10 µM unless noted 96.5% and 100% | [12]; 10 µM unless noted 57.7% and 92.4% | [13]; 10 µM unless noted 75.2% and 88.9% | [14] 90.1% and 91.9% | [15] 83.4% and 92.2% | [16]; 10 µM unless noted 73.9% and 96% | [17]; 10 µM unless noted 86.4% and 94.5% | [18]; 10 µM unless noted 95.6% and 90.1% | [19]; 10 µM unless noted 88.4% and 110% | [20]; 10 µM unless noted 102% and 104%

c1ccc(NCc2ccc3c(c2)OCO3)cc1
inactive: [1]; 10 µM unless noted 111% and 108% | [2]; 10 µM unless noted 105% and 98.7% | [3]; 10 µM unless noted 106% and 119% | [4]; 10 µM unless noted 100% and 106% | [5]; 10 µM unless noted 104% and 95.2% | [6]; 10 µM unless noted 99.1% and 99.4% | [7]; 10 µM unless noted 105% | [8]; 10 µM unless noted 102% and 91.4% | [9]; 10 µM unless noted 101% and 97.5% | [10]; 10 µM unless noted 101% | [11]; 10 µM unless noted 108% and 93% | [12]; 10 µM unless noted 103% and 104% | [13]; 10 µM unless noted 89.7% and 95.8% | [14] 99% | [15] 99.3% and 93.3% | [16]; 10 µM unless noted 96.1% and 93.6% | [17]; 10 µM unless noted 100% | [18]; 10 µM unless noted 110% and 100% | [19]; 10 µM unless noted 106% and 98.9% | [20]; 10 µM unless noted 120% and 105%
